The whole screen tested about 3,300 compounds, of which about 280 (8.5%) were called active.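 The calls were made as follows: active = mean growth inhibition over the two runs of 50% or more; inactive = mean growth inhibition under 50%.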 The entries come from a sample that favours actives as a whole.
Test: A549 NSCLC cell proliferation inhibitors – ATP luminescence, human non-small cell lung line, primary screen (AID 371);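 also: compound exposure lasted 72 h before the ATP read; 0% = untreated cell signal and 100% = no luminescence left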
Settings: at 10 µM, stronger effect = higher value

Growth inhibition, active:
Cc1coc2c(O)cc3c(c12)OC1(N2CCCCC2)C(=O)NCCCC31 (centres undefined) 91.4%, O=C1c2ccccc2-c2onc3ccc(NCc4ccco4)c1c23 50.2%, N#Cc1nc(-c2cccs2)oc1NCc1ccc2c(c1)OCO2 51.8%, CSc1nc(N)nc(SCC(=O)C23CC4CC(CC(C4)C2)C3)c1C#N 74.9%, CCSc1nnc(NC(=O)C(CC)(C(F)(F)F)C(F)(F)F)s1 66%, Cn1c(N2CCN(c3ccccn3)CC2)nc2c1c(=O)n(Cc1ccc(Cl)cc1)c(=O)n2C 50.6%, OCCNc1ncnc2c1c(-c1ccccc1)c(-c1ccccc1)n2Cc1ccco1 53.2%, CNCCC(Oc1ccc(C(F)(F)F)cc1)c1ccccc1 (centres undefined) 91.3%, Cc1ccc(Cn2ncc3c(N4CCN(Cc5ccc(Cl)cc5)CC4)ncnc32)cc1 53.7%, COc1cc(C2C(C#N)=C(N)Oc3cc(N)ccc32)cc(OC)c1OC (centres undefined) 51.6%, Cc1[nH]nc(-c2ccc(O)cc2O)c1Oc1ccccc1 56.1%

Growth inhibition, inactive:
CC(=O)Oc1oc(-c2ccccc2)nc1/C=N/c1ccccn1 17.6%, COc1cccc(OC)c1OCC(C)CNCC1CCCO1 (centres undefined) 3.8%, Cc1ccc(C2CC(c3cccs3)n3nc(N)nc3N2)cc1 (centres undefined) 17.9%, N#C/C(C(=O)N1CCOCC1)=C1/SC(Cc2ccccc2)C(=O)N1c1ccccc1 (centres undefined) 0%, COc1ccc2c(c1OC)C(=O)OC2C1c2c(cc3c(c2OC)OCO3)CCN1C (centres undefined) 23.2%, O=S(=O)(c1ccccc1)N1CCC(N2CCCCCC2)CC1 11.3%, Cc1nc2c(=O)n(C)c(=O)[nH]c2n1Cc1ccccc1 8.92%, COc1cccc(-c2nnc3sc(-c4ccccc4)nn23)c1 8.34%, CCOc1cccc(-c2nnc3sc(COc4ccccc4)nn23)c1 3.57%, Cc1nnc2n(Cc3ccccc3)c(=O)c3c4c(sc3n12)CN(Cc1ccccc1)CC4 40.6%, Cc1ccccc1NC(=O)NCCc1nc2ccccc2[nH]1 -5.83%, Brc1cccc(-c2cnc3n2CCCCC3)c1 24.1%, CCOC(=O)c1ccc(CC2S/C(=C(\C#N)C(C)=O)NC2=O)cc1 (centres undefined) 26.4%, CCOC(=O)CSC1=C(C#N)C(c2ccc(C)cc2)C(C(=O)OC)C(=O)N1 (centres undefined) 8.41%, C=CC[N+](C)(C)CCCNC(=O)/C=N/O -6.91%, Cc1cc(SCCC(=O)O)nc2ccccc12 -1.53%, CCOC(=O)c1[nH]c2ccc(Br)cc2c1NC(=O)CNC 15.7%, Fc1cnc(N2CCOCC2)nc1NCc1ccccc1 -1.26%, Cc1ccccc1OCC(O)Cn1c(N2CCN(c3ccccc3)CC2)nc2c1c(=O)[nH]c(=O)n2C (centres undefined) 3.03%, CCOC(=O)c1ccc(N=CC2=C(O)CC(c3ccco3)CC2=O)cc1 (centres undefined) 8.87%, Cc1ccc(-n2c(N)c(C(N)=O)sc2=S)cc1 6.9%, Cc1nnc2n(-c3ccccc3)c(=O)c3c4c(sc3n12)COC(C(C)C)C4 (centres undefined) 13.4%, Cc1nccn1-c1cc(C(C)C)c(C#N)c2nc3ccccc3n12 2.71%, COc1ccc2c(c1)C1(C)CC(C)(C)N2C(=O)N1c1ccccc1 (centres undefined) 38.5%, COc1ccccc1NC(=O)C1=C(C)NC(SCC(=O)c2ccc(C)cc2)=C(C#N)C1c1ccco1 (centres undefined) 18.3%, CCNC(=O)N(C(=O)NCC)n1c(C)nnc1C -3.85%, COc1ccc(C2/C(=C(\O)c3ccc4c(c3)OCCO4)C(=O)C(=O)N2CCCN(C)C)cc1 (centres undefined) -19.3%, CCCCc1nc(NCC2CCCO2)c(C#N)c2c1COC(C)(C)C2 (centres undefined) 13.2%, CNS(=O)(=O)c1cccc2nsnc12 -11.4%, CCOC(=O)N1CCN(C2OC(=O)c3ccccc32)CC1 (centres undefined) -1.65%, CC1(C)C2CCC1(C)C(NC(=O)CCN1CCCCC1)C2 (centres undefined) 7.81%, CCSC(SCC)[C@H](O)[C@@H](O)[C@H](O)[C@H](O)CO -2.15%, COc1nnnc2c1sc1nc(N3CCOCC3)c3c(c12)CC(C)(C)OC3 -0.53%, O=C1CC(NCc2ccncc2)C(=O)N1c1ccc(Cl)cc1 (centres undefined) -4.36%, CCOc1ccc(C2=Nn3c(nnc3-c3cccnc3)SC2)cc1 22.4%, Cc1ccc(S(=O)(=O)c2cc3c(=O)n4cccc(C)c4nc3n(CC3CCCO3)c2=N)cc1 (centres undefined) 7.96%, Cc1cc(C)n(C(=O)CNC(=O)CCc2ccccc2)n1 -2.74%, Cn1c2ccccc2c2nn(-c3ccccc3)c(=O)cc21 12.4%, C=CCSc1nnc2n(-c3ccccc3OC)c(=O)c3c4c(sc3n12)CCC4 19.2%, CCOC(=O)c1c(C)n(C)c2ccc(OC)c(NC(=O)CN3CCCCC3)c12 6.99%, CCOc1cccc(-c2nnc3sc(-c4ccc(C)cc4)nn23)c1 48.3%, CCCSc1nnc2n(Cc3ccccc3)c(=O)c3c4c(sc3n12)CCC4 13.6%, COc1ccc(C(=O)N2CCCC(c3ccccc3)C2)cc1 (centres undefined) 19%, CCC(C(=O)Nc1nccs1)(C(F)(F)F)C(F)(F)F 12.8%, CC(C)(C)NCc1cc2ccccc2[nH]c1=O 4.01%, COc1cc(NC2=CC(=O)CC(C)(C)C2)cc(OC)c1OC 3.91%, CN1CCN(C(=O)CSc2nc(-c3cccs3)ccc2C#N)CC1 3.23%, Cn1c(=O)n(Cc2ccccc2)c(=O)c2c1nc(NCC1CCCO1)n2Cc1ccccc1 (centres undefined) 45.3%
